{"source": "PubChem BioAssay AID588590", "about": "(National Center for Advancing Translational Sciences (NCATS), 2011)", "note": "About 4,000 (1%) of roughly 390,000 compounds were called active. About 7% were inconclusive and are not listed. The sample holds actives, similar compounds and a random draw of the others, so the mix is not that of the screen. Values without a mark were called inactive. Calls follow the shape of the dose curve; as a rule, active = well fitted inhibition curve with a large enough effect; inconclusive = small, poorly fitted or top-dose-only effect, or another doubt; inactive = no such curve, though single readings can be large or run the other way. Potency is read from the fitted curve at half-maximal effect.", "data": [{"biological_target": "DNA polymerase iota (Homo sapiens) (UniProt Q9UNA4)", "sequence (Q9UNA4 whole entry, looked up)": "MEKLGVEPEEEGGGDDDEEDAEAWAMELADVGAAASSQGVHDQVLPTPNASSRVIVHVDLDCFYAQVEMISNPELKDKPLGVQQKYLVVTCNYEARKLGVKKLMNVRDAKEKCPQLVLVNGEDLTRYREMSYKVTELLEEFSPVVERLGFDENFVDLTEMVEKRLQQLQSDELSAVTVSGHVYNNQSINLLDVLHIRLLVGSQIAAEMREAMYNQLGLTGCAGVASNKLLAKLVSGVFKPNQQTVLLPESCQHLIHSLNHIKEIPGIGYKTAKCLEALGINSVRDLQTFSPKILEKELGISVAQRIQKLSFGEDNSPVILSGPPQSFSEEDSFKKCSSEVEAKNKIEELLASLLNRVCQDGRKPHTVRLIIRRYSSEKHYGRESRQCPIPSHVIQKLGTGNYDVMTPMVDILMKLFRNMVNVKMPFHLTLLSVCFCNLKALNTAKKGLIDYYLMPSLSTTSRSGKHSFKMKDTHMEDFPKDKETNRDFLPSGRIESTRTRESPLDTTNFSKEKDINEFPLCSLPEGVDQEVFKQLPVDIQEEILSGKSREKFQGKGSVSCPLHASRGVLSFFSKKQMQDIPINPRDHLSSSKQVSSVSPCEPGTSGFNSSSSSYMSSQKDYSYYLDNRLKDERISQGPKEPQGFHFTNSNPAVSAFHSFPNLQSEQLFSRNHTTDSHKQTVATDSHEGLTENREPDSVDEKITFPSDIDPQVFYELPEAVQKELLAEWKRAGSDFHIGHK", "assay": "qHTS for Inhibitors of Polymerase Iota", "details": "Pol iota fluorescent replication assay, 10 min; series mostly up to 115 µM; activity, negative = inhibition: at the top concentration", "summary_of_the_method": "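Fluorescent replication assay read twice, at 0 min and 10 min after adding 50 nM (final) substrate. Enzyme (10 nM) and compounds were first incubated 15 min at room temperature; enzyme-free buffer wells were negative controls.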", "values": [{"smiles": "O=C1O/C(=C\\c2ccc(O)cc2)C(O)=C1c1ccc(O)cc1", "activity, negative = inhibition": "-25.4%"}, {"smiles": "COc1ccc(C2CC(O)(c3ccccc3)Oc3cc(C)cc(C)c32)cc1", "note": "(stereo not given)", "activity, negative = inhibition": "-9.41%"}, {"smiles": "Cc1cccc(OCC(=O)NCCNC(=O)c2cccnc2)c1", "activity, negative = inhibition": "-19.7%"}, {"smiles": "CCC(CC)c1nn2cc(-c3ccccc3)nc2s1", "activity, negative = inhibition": "-4.42%"}, {"smiles": "COc1cc2c(cc1OC)C(C(=O)Nc1cc(C)c(OC)c(C)c1)CC(=O)N2", "note": "(stereo not given)", "activity, negative = inhibition": "62.9%"}, {"smiles": "Cc1ccccc1NC(=O)CN1C(=O)C(C)(C)c2ccccc21", "activity, negative = inhibition": "18.5%"}, {"smiles": "CCCCN(CC)CCCNC(=O)c1nn(C)c2c1CS(=O)(=O)c1ccccc1-2", "activity, negative = inhibition": "18.5%"}, {"smiles": "COc1ccc(CCNC(=O)c2ccc3c(c2)nc(C)n3-c2ccc(Br)cc2)cc1OC", "activity, negative = inhibition": "-17%"}, {"smiles": "COc1ccc(-c2c(C)c3ccc(O)c(CN4CCN(C)CC4)c3oc2=O)cc1OC", "activity, negative = inhibition": "-12.2%"}, {"smiles": "CON(C)S(=O)(=O)c1ccc2c(c1)NC(=O)C1CCCN21", "note": "(stereo not given)", "Potency": "22.4 µM (active)"}, {"smiles": "Cc1ccc(/C=N/NC(=S)NC2CCCCC2)o1", "activity, negative = inhibition": "19.1%"}, {"smiles": "CCc1c(C)sc(NC(=O)C2c3ccccc3Oc3ccccc32)c1C(=O)OC(C)C", "activity, negative = inhibition": "-4.88%"}, {"smiles": "Cc1nn2c(=O)cc(COC(=O)c3ccccc3NC(=O)COc3ccccc3C)nc2s1", "activity, negative = inhibition": "-2.78%"}, {"smiles": "CCc1ccc(CNC(=O)c2cc3c(=O)n(CC)c4ccccc4c3s2)cc1", "activity, negative = inhibition": "-4.94%"}, {"smiles": "CCc1ccc(Nc2nn3c(=O)c4cc5c(cc4nc3s2)OCO5)cc1", "activity, negative = inhibition": "-22.5%"}, {"smiles": "CCOc1ccccc1-c1cc(C(=O)N2CCOCC2)c2ccccc2n1", "activity, negative = inhibition": "17.7%"}, {"smiles": "Cc1ccc2nc(-c3ccc(C)c(NC(=O)Cc4ccccc4)c3)oc2c1", "activity, negative = inhibition": "17.9%"}, {"smiles": "CC1CCN(C(=O)c2ccc3c(=O)n4c(nc3c2)CCCCC4)CC1", "activity, negative = inhibition": "2.81%"}, {"smiles": "CN(C)CCNC(=O)c1ccc(Cl)c2cc3ccccc3nc12", "Potency": "89.1 µM (active)"}, {"smiles": "COC(=O)CN1C(=O)N/C(=C/c2ccc(OC)c(C)c2OC)C1=O", "activity, negative = inhibition": "76.4%"}, {"smiles": "Cc1cc(/C=N/NC(=O)CC2(C)OCCO2)c(C)n1-c1ccc(Cl)c(Cl)c1", "activity, negative = inhibition": "3.54%"}, {"smiles": "Oc1c(CN2CCOCC2)ccc(CN2CCOCC2)c1O", "Potency": "10 µM (active)"}, {"smiles": "CCOc1ccc(-c2cc3nc(C4CCN(C(=O)OC(C)(C)C)CC4)c(C(=O)Nc4cccc(CC)c4)cn3n2)cc1", "activity, negative = inhibition": "31%"}, {"smiles": "CNc1ccc(-c2nc(-c3ccco3)no2)cc1[N+](=O)[O-]", "activity, negative = inhibition": "13.5%"}, {"smiles": "Cc1ccc(CCNC(=O)C2CCN(c3nnc(-n4cccc4CNc4ccc(C)cc4)s3)CC2)cc1", "activity, negative = inhibition": "11.6%"}, {"smiles": "Cc1ccc(C)c(Nc2nnc(-c3ccc(C)c(S(=O)(=O)N4CCCCC4)c3)c3ccccc23)c1", "Potency": "89.1 µM (active)"}, {"smiles": "Cn1cccc1/C=C1\\SC(=O)N(CC(=O)Nc2ccc(F)cc2)C1=O", "Potency": "79.4 µM (active)"}, {"smiles": "C/C=C/NNC(=O)Cc1ccc(OC)cc1", "activity, negative = inhibition": "11.8%"}, {"smiles": "CN1CCN(/N=C2/C(=O)Nc3ccc([N+](=O)[O-])cc32)CC1", "activity, negative = inhibition": "-5.18%"}, {"smiles": "O=C1C(Cl)=C(Oc2ccccc2)C(=O)c2ccccc21", "Potency": "1.78 µM (active)"}, {"smiles": "CC(C)(C)OC(=O)N(Cc1ccco1)S(=O)(=O)c1ccccc1Br", "activity, negative = inhibition": "4.06%"}, {"smiles": "Cc1ccc2nc(COc3cccc(NC(=O)Nc4ccc(C)c(Cl)c4)c3)cc(=O)n2c1", "activity, negative = inhibition": "15.8%"}, {"smiles": "CC1(C)CC(=O)C/C(=N\\NC(=O)c2cccs2)C1", "activity, negative = inhibition": "1.79%"}, {"smiles": "Cc1ccc2ncc(C(=O)Nc3ccc(OC(F)(F)F)cc3)c(=O)n2c1", "activity, negative = inhibition": "-26.3%"}, {"smiles": "Cn1c(=O)c2c(nc(SCC(=O)Nc3ccc(F)cc3)n2Cc2ccccc2)n(C)c1=O", "activity, negative = inhibition": "23.2%"}, {"smiles": "COc1ccc(N2CCN(C3CC(=O)N(c4ccc5c(c4)OCCO5)C3=O)CC2)cc1", "note": "(stereo not given)", "activity, negative = inhibition": "-17.7% [at 58.9 µM]"}, {"smiles": "O=C(OCN1C(=O)c2ccccc2C1=O)/C(=C\\c1ccco1)NC(=O)c1ccccc1", "activity, negative = inhibition": "-18.1%"}, {"smiles": "COc1ccccc1-c1noc(CSc2nnc(-c3ccccc3)n2-c2ccc(C)c(C)c2)n1", "activity, negative = inhibition": "13.3%"}, {"smiles": "Cc1ccc(N=C2NC(=O)/C(=C/C=C/c3ccco3)S2)cc1C", "Potency": "11.2 µM (active)"}, {"smiles": "COc1ccc(NC(=O)COc2ccc(C(=O)OCC(=O)N(C)C3CCS(=O)(=O)C3)cc2OC)cc1", "note": "(stereo not given)", "activity, negative = inhibition": "55.3%"}, {"smiles": "COc1cccc(NC(=O)CN2C(=O)c3ccccc3Sc3ncccc32)c1", "activity, negative = inhibition": "187%"}, {"smiles": "Oc1ccc(-c2nc3ccc(Cl)cn3c2Nc2ccc3c(c2)OCO3)cc1", "activity, negative = inhibition": "-2.69%"}, {"smiles": "CCOC(=O)c1c(C)[nH]c(C)c1S(=O)(=O)N(C)CC(=O)N1CCN(c2ccccc2)CC1", "activity, negative = inhibition": "15.1%"}, {"smiles": "C=C(C)C(=O)Nc1cccc(C2=NOC3(C2)C[C@H](C(N)=O)N(C(=O)C(c2ccccc2)c2ccccc2)C3)c1", "note": "(stereo not given in full)", "Potency": "31.6 µM (active)"}, {"smiles": "Oc1ccccc1-c1nc2ccc(Cl)cn2c1Nc1ccc2c(c1)OCCO2", "activity, negative = inhibition": "15.2%"}, {"smiles": "Fc1ccc(CSc2nc(NCc3ccccc3)c3ccccc3n2)cc1", "activity, negative = inhibition": "2.18%"}, {"smiles": "Cc1ccc(-n2c(=O)c3cccnc3n2CC(=O)Nc2ccccc2C(F)(F)F)cc1C", "activity, negative = inhibition": "-0.67%"}, {"smiles": "CCOc1ccc(NC(=O)CCNC(=O)c2ccc(Br)cc2)cc1", "activity, negative = inhibition": "16.3%"}, {"smiles": "O=C(CCc1nnc2ccc(NCc3ccco3)nn12)Nc1cc(F)ccc1F", "activity, negative = inhibition": "-12.4%"}, {"smiles": "O=C(O)C1CCN(C(=O)OCc2ccccc2)CC1", "activity, negative = inhibition": "6.85%"}, {"smiles": "CC1CCC(N2CC(=O)N(CCC3=CCCCC3)C(c3ccc(F)cc3)C2=O)CC1", "note": "(stereo not given)", "activity, negative = inhibition": "-7.19%"}, {"smiles": "COc1ccccc1OCC(=O)OCc1cc(-c2ccco2)on1", "activity, negative = inhibition": "-2.3%"}, {"smiles": "COc1ccc2c(c1)c(=O)c(S(=O)(=O)c1ccc(F)cc1)cn2CC(=O)Nc1ccc(C)cc1C", "activity, negative = inhibition": "25.1%"}, {"smiles": "COc1cc(/C=C2/SC(=S)N(Cc3ccccc3)C2=O)cc(OC)c1O", "Potency": "44.7 µM (active)"}, {"smiles": "O=C(Cn1c(=O)n(-c2ccc(F)cc2)c(=O)c2sc3ccccc3c21)NC1CCCC1", "activity, negative = inhibition": "-2.5%"}, {"smiles": "Cc1cc(=O)n2[nH]c(-c3sccc3-n3c(C)ccc3C)cc2n1", "Potency": "20 µM (active)"}, {"smiles": "COc1cccc(Cn2c(SCc3ccc(C(=O)N4CCCCC4)cc3)nc3ccncc32)c1", "activity, negative = inhibition": "3.02%"}, {"smiles": "COc1ccc(-c2cn3nc(N4CCCC(C(=O)NCCCOC(C)C)C4)sc3n2)cc1", "note": "(stereo not given)", "activity, negative = inhibition": "23.1%"}, {"smiles": "CN(C)c1ccc(/C=C/c2sc3ccccc3[n+]2C)cc1", "Potency": "79.4 µM (active)"}, {"smiles": "COc1ccc(Nc2ncc3c(n2)CCN(C(=O)OC(C)(C)C)C3)cc1", "activity, negative = inhibition": "10.5%"}, {"smiles": "O=C(CSc1nc(=O)n2ccccc2n1)Nc1ccc2c(c1)OCCO2", "activity, negative = inhibition": "15%"}, {"smiles": "Cc1ccc(C)c2[nH]c(=O)c(CN(Cc3cccnc3)C(=S)NCc3ccco3)cc12", "Potency": "44.7 µM (active)"}, {"smiles": "CN=C1SC(C(=O)O)CC(=O)N1C", "note": "(stereo not given)", "Potency": "89.1 µM (active)"}, {"smiles": "CSc1ccc(CCNC(=O)c2cnn(-c3ccccc3)c2-n2cccc2)cc1", "activity, negative = inhibition": "8.13%"}, {"smiles": "Cc1nc(C)c(C(=O)N(c2ccc(C)c(C)c2)C(C(=O)NCc2ccco2)c2ccccc2)s1", "note": "(stereo not given)", "Potency": "79.4 µM (active)"}]}]}
